An excerpt weighted towards active compounds, which were near 1.2% of everything screened.
EPAC2 agonist – activates human EPAC2 exchange factor; Q8WZA2; EPAC2 activation, biochemical qHTS; response scale: 100% = 6.5 mM cAMP response; Potency, µM (titrated, usually from 154 µM), without a hit: at the top dose activation, hits mostly activators; 360,000 compounds, 0.079% hits; AID 720711; further: nearly all actives have a fitted effect of over 50% in size
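Fluorescence exchange assay: 100 nM EPAC2 with 250 nM RAP1B-BODIPY-GDP and 50 uM GDP; compounds tested as a concentration-titration series (qHTS). Loss of Rap1-bound BODIPY-GDP fluorescence read at 480/540 nm; data normalized to 6.5 mM cAMP.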
EPAC2 antag – antagonists of human EPAC2. EPAC2 GEF exchange of Rap1B-BODIPY-GDP, fluorescence. Potency, µM (top dose mostly 114 µM), for inactives: at the top dose activity, negative = inhibition, usual class: inhibitors. 360,000 compounds, 0.18% hits. Q8WZA2; further: on the % scale 0 is the no-effect control and ±100 the full control effect; nearly all actives have a fitted effect of over 45% in size
USP1 inh – inhibitors of human USP1/UAF1 deubiquitinase. O94782. recombinant USP1/UAF1, Ub-Rhodamine cleavage fluorescence. Potency, µM (doses to about 57.1 µM), inactives show at the top dose activity change, negative = inhibition, hits mostly inhibitors. 390,000 compounds, 0.23% hits. AID 743255; further: on the % scale 0 is the no-effect control and ±100 the full control effect; nearly all actives have a fitted effect of over 60% in size
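USP1/UAF1 complex at 1 nM was preincubated with compound for 15 min at room temperature, then Ub-Rho substrate (150nM final) was added. Fluorescence (480/540 nm) was read kinetically, 6 reads every 60 seconds.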
EPAC1 antagonist – antagonists of human EPAC1. O95398. EPAC1 GEF assay, Rap1b-BODIPY-GDP exchange fluorescence. Potency, µM (highest dose often 115 µM), inactives show at the top dose activity change, negative = inhibition, hits mostly inhibitors. 360,000 compounds, 0.14% hits;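 further: plate controls were vehicle for no effect and positive control for full effect; nearly all actives have a fitted effect of over 50% in size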
Target sequence (O95398 whole entry, looked up): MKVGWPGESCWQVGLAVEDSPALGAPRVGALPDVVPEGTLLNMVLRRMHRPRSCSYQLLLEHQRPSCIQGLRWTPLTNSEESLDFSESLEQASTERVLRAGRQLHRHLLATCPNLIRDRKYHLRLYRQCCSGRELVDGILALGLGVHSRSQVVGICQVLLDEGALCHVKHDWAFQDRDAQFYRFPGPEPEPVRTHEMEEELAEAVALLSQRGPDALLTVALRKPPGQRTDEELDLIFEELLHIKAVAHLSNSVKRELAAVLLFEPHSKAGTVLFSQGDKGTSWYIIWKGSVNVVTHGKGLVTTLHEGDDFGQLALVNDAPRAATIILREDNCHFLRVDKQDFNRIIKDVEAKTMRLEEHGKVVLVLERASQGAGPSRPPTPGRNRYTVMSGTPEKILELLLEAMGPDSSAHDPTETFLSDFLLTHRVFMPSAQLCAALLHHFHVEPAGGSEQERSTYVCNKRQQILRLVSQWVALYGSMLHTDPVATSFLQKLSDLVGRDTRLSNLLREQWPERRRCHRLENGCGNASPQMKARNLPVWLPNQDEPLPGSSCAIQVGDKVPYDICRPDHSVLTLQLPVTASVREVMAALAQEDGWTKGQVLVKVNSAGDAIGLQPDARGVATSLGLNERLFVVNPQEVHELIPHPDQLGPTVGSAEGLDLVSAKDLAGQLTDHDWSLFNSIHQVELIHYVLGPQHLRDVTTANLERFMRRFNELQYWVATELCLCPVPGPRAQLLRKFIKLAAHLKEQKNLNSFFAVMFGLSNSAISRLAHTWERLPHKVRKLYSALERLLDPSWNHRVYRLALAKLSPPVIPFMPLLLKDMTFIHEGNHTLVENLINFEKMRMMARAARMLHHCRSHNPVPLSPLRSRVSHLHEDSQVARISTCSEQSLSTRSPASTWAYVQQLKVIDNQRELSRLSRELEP
VDR inh – inhibitors of human vitamin D receptor | P11473 | VDR-SRC2-3 peptide fluorescence polarization, 2 h | Potency, µM, without a hit: max response, negative = inhibition, usual class: inhibitors | 400,000 compounds, 0.93% hits | AID 504847; further: on the % scale 0 is the no-effect control and ±100 the full control effect
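Compounds are added to VDR with labelled SRC2-3 coactivator peptide and held 2 h at room temperature. Inhibition of the VDR–peptide interaction is then read as a change in fluorescence polarization.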
EPAC1 agonist – agonists of human EPAC1 | O95398 | EPAC1 agonist qHTS, biochemical assay; response scale: 100% = response to 6.5 mM cAMP | AID 720707 | 360,000 compounds, 0.073% hits | Potency, µM (top dose mostly 154 µM), inactives show at the highest dose activation, usual class: activators; further: nearly all actives have a fitted effect of over 60% in size
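Multi-concentration qHTS readout: loss of Rap1B-bound BODIPY-GDP fluorescence driven by 100 nM EPAC1 with excess GDP (50 uM), monitored kinetically at room temperature; agonist response expressed relative to 6.5 mM cAMP.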
VDR inh confirm – inhibits human vitamin D receptor, primary hit validation. shares compounds with VDR inh. VDR-coactivator inhibition assay, qHTS confirmation. Potency, µM, most hits filed as inhibitors. 840 compounds, 89% hits. AID 602199
VDR FP – blocks human VDR-coactivator binding in fluorescein assay | shares compounds with VDR inh | VDR-coactivator binding, fluorescein fluorescence polarization | Potency, µM (top dose mostly 57.1 µM), inactives show at the top dose activity change, negative = inhibition, usual class: inhibitors | 840 compounds, 48% hits
VDR bla reporter – VDR (human) inhibition, cell-based beta-lactamase validation; 840 compounds, 23% hits; shares compounds with VDR inh; VDR beta-lactamase reporter cells, FRET ratio; cells co-treated with VDR agonist LG190178; Potency, µM (series often up to 46.1 µM), inactives show at the top dose activity change, negative = inhibition, usual class: inhibitors; AID 602202; further: on the % scale 0 is the no-effect control and ±100 the full control effect
VDR cytotox – cell toxicity, VDR inhibitor hit counter-screen; 840 compounds, 18% hits; shares compounds with VDR inh; cytotoxicity counter-screen, cell viability, qHTS; Potency, µM (series often up to 48.3 µM), for inactives: top-dose activity change, negative = cytotoxicity, most hits filed as cytotoxic;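 further: plate controls were DMSO for no effect and high-concentration cycloheximide for full effect; nearly all actives have a fitted effect of over 75% in size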
Numbers without * were called inactive. The call rests on the fitted dose curve; in most records, active means well fitted curve in the direction sought with a large enough effect; inconclusive means small, poorly fitted or top-dose-only effect, or another doubt; inactive means no such curve, though single readings can be large; an effect the other way counts as inactive or inconclusive. Potency means the concentration at half of the fitted maximal effect.

CCOC(=O)c1c2c(n(-c3ccc(OC)cc3)c1C)C(=O)C(=O)c1ccccc1-2 was read as EPAC2 agonist 22%, EPAC2 antag inconclusive, USP1 inh 1.8µM*, EPAC1 antagonist 56µM*, VDR inh 18µM*, EPAC1 agonist 8%, VDR inh confirm 12*, VDR FP 11µM*, VDR bla reporter 5.8µM* and VDR cytotox 6.3µM*.
Screening Cc1noc(/C=C/c2ccccc2F)c1S(=O)(=O)N1CCC(C(=O)N2CCOc3ccccc32)CC1 returned USP1 inh -16% and VDR inh 2%.
CC(=O)N(C1=C(Cl)C(=O)c2ccccc2C1=O)C1CCCCC1 was read as EPAC2 agonist 12%, EPAC2 antag -12%, USP1 inh inconclusive, EPAC1 antagonist -28%, VDR inh 14µM*, EPAC1 agonist 20%, VDR inh confirm 12*, VDR FP 14µM*, VDR bla reporter 5.8µM* and VDR cytotox inconclusive.
For O=C(CCS(=O)(=O)c1nc(-c2cccs2)cc(C(F)(F)F)n1)Nc1ccc(Br)cc1 the results were USP1 inh 9%, VDR inh 14µM*, VDR inh confirm 3.5*, VDR FP 4µM*, VDR bla reporter inconclusive and VDR cytotox inconclusive.
For COc1ccc(C(=O)Oc2ccc(C(=S)N3CCOCC3)cc2)cc1 the results were EPAC2 agonist 5%, EPAC2 antag 9%, USP1 inh -23%, EPAC1 antagonist 11%, VDR inh 71µM*, EPAC1 agonist -3%, VDR inh confirm 27*, VDR FP 25µM*, VDR bla reporter 5% and VDR cytotox -3%.
For CCn1c(N)nc2c1c(=O)n(C)c(=O)n2C the results were EPAC2 agonist 0%, EPAC2 antag 1%, USP1 inh -27%, EPAC1 antagonist 8%, VDR inh 0% and EPAC1 agonist -15%.
`CCC(C)C(NC(=O)OC(C)(C)C)C(=O)NC1COC2CC(n3ccc(=O)[nH]c3=O)OC12` (stereo unspecified) gave VDR inh 9%.
COc1cc2cc(Oc3ccc4ccc(=O)oc4c3)c(=O)oc2cc1OC(C)=O was read as EPAC2 agonist 5%, EPAC2 antag 1%, USP1 inh -20%, EPAC1 antagonist 3%, VDR inh -13% and EPAC1 agonist -9%.
`O=S(=O)(c1cccc(C(F)(F)F)c1)N1CCN(c2nc(-c3ccccc3)nc3ccccc23)CC1` gave VDR inh 6%.
CCc1nnc(NC(=O)c2nc(S(=O)(=O)Cc3ccccc3)ncc2Cl)s1 was read as EPAC2 agonist 8%, EPAC2 antag 5%, USP1 inh -13%, EPAC1 antagonist inconclusive, VDR inh 22µM*, EPAC1 agonist -5%, VDR inh confirm 7.5*, VDR FP 8.9µM*, VDR bla reporter 13µM* and VDR cytotox 18µM*.
Screening C[Se]CC[C@H](N)C(=O)O returned VDR inh 20%.
`CC(=O)OCC1=C(C(=O)O)N2C(=O)[C@@H](NC(=O)Cc3ccccc3)[C@H]2SC1` gave EPAC2 agonist 11%, EPAC2 antag -6%, USP1 inh -3%, EPAC1 antagonist -10%, VDR inh -3% and EPAC1 agonist -8%.
`COC(=O)[C@H](CCSC)NC(=O)c1cc2c(cn1)[nH]c1ccccc12` gave EPAC2 agonist 0%, EPAC2 antag -13%, USP1 inh -24%, EPAC1 antagonist -3%, VDR inh 25µM*, EPAC1 agonist 6%, VDR inh confirm 7.5*, VDR FP inconclusive, VDR bla reporter 5% and VDR cytotox 30%.
CCOC(=O)c1sc(N)c(C(=O)Nc2ccccc2OC)c1C was read as EPAC2 agonist 12%, EPAC2 antag 4%, USP1 inh inconclusive, EPAC1 antagonist -22%, VDR inh 71µM*, EPAC1 agonist -7%, VDR inh confirm 11*, VDR FP inconclusive, VDR bla reporter -15% and VDR cytotox inconclusive.
For CN(C)c1ccc(C(=S)N2CCN(c3ccc([N+](=O)[O-])cc3)CC2)cc1 the results were EPAC2 agonist 1%, EPAC2 antag -7%, USP1 inh -11%, EPAC1 antagonist 7%, VDR inh 79µM*, EPAC1 agonist 4%, VDR inh confirm 27*, VDR FP inconclusive, VDR bla reporter -11% and VDR cytotox 13%.
For CCOc1ccccc1CNC(=O)c1sc2ncccc2c1-n1cccc1 the results were USP1 inh -12% and VDR inh -2%.
Screening COc1ccc(NC(=O)c2nc(S(=O)(=O)Cc3ccc(C)cc3)ncc2Cl)cc1 returned USP1 inh -17% and VDR inh inconclusive.
`O=C(Nc1ccccc1Sc1ccccc1)c1cnn2c1NC(=C1CC1)C=C2C(F)F` gave VDR inh -11%.
